# Source: PubChem BioAssay AID1211 (NMMLSC, 2008)
# Activity calls are given as the source filed them. How the calls were made is not given here.
# Biological target: Estrogen receptor (Homo sapiens) (UniProt P03372)
# Assay: displacement of fluorescent estrogen from ERalpha – cell-based, Cos7 ERalpha-GFP, flow cytometry, primary screen (AID 1211);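 further: 0% = DMSO vehicle wells and 100% = no E2-Alexa633 signal left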
# Settings: fluorescent ligand competition, stronger effect = higher value
# Chain of Estrogen receptor (Homo sapiens) (P03372 whole entry, looked up): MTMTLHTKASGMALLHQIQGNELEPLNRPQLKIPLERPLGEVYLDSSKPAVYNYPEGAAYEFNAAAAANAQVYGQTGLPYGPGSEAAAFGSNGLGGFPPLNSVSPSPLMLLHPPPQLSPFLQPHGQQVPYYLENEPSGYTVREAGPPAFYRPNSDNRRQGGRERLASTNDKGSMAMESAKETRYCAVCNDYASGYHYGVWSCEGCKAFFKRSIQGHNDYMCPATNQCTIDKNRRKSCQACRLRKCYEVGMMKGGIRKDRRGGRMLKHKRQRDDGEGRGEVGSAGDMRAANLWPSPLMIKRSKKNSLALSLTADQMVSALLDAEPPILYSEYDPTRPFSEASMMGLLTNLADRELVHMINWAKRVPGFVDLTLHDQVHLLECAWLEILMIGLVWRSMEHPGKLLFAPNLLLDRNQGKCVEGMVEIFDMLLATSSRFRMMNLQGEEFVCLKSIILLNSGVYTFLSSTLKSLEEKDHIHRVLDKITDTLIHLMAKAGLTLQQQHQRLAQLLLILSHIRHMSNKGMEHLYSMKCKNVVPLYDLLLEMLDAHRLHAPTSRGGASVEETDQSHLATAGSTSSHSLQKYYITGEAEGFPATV
SMILES,inhibition of ligand binding (at 10 µM),"inhibition of ligand binding (binding inhibition, at 0.1 µM) [%]"
CSC1=N/C(=C\c2ccc(Br)o2)C(=O)S1,12% (inactive),13
CC12CCC(=O)N1C(C(=O)OCC(=O)Nc1sccc1C#N)CS2 (stereo not given),47% (active),89
CCCC1=NN2C(=N)/C(=C\c3ccc(SCc4ccco4)o3)C(=O)N=C2S1,14% (inactive),26
CCOC(=O)N1CCN(c2ccc(O)cc2)CC1,57% (inactive),56
COc1cc2c(cc1OC)CC(C)(C)N(Cc1ccco1)C2,0% (inactive),
CC(=O)c1ccc2c(c1)C1C=CCC1C(c1ccc(S(=O)(=O)N3CCOCC3)cc1)N2 (stereo not given),0% (inactive),
COC(=O)c1ccc2c(c1)C1C=CCC1C(c1cccc([N+](=O)[O-])c1)N2 (stereo not given),10% (inactive),
CCOC(=O)c1ccc2c(c1)C1C=CCC1C(c1cccc([N+](=O)[O-])c1)N2 (stereo not given),21% (inactive),
COc1ccc(OC)c(NC(=O)c2cc(-c3ccc(C)cc3O)n[nH]2)c1,40% (inactive),5
Oc1cccc(-c2nc3ccc4ccccc4c3c3c2CCC3)c1,33% (inactive),21
Cc1ccc(-c2nn3c(C)nnc3s2)cc1NC(=O)COc1ccc(Cl)cc1,38% (inactive),42
O=C(c1cccs1)N1N=C(c2ccc(O)cc2)CC1c1ccccc1 (stereo not given),58% (inactive),17
Cc1cc(C(C)CO)cc(C(C)(C)C)c1O (stereo not given),21% (inactive),
COc1cc([N+](=O)[O-])cc2c1NC(c1ccccc1)C1CC=CC21 (stereo not given),0% (inactive),
N#Cc1c2c(c(=O)n3c1[nH]c1ccccc13)CCCC2,23% (inactive),
Cc1c(O)ccc2c3c(c(=O)oc12)CCCC3,0% (inactive),
CCOC(=O)COc1cc2oc(=O)c3c(c2cc1CC)CCCC3,0% (inactive),
COc1cc2c(cc1OC)C(Cc1ccc(O)cc1)N(C)CC2 (stereo not given),0% (inactive),16
COc1ccc(-c2nnc(SCC(=O)c3cc(C)n(Cc4cccs4)c3C)o2)cc1,35% (inactive),
CC(C)COc1ccc2c(c1)c1c3n2CCNC3CCC1 (stereo not given),22% (inactive),
CC1(C)C=C(c2ccc(O)cc2)CC(C)(C)N1,8% (inactive),
Cc1cc(NC(=O)CSc2cn(CCNC(=O)c3ccc(Cl)cc3)c3ccccc23)no1,15% (inactive),37
CCCCOc1cc(OCCCC)c2c3c(c(=O)oc2c1)CCCC3,19% (inactive),

SMILES,inhibition of ligand binding (at 10 µM),"inhibition of ligand binding (binding inhibition, at 0.1 µM) [%]"
CCN1CCc2nc(NC(=O)Cc3ccc4c(c3)OCCO4)sc2C1,36% (inactive),31
CCOC(=O)CSc1nn(C)c(=S)s1,52% (inactive),38
Cc1ccc2occ(C3NC(C(=O)O)CS3)c(=O)c2c1 (stereo not given),39% (inactive),27
Cc1nn2cc(-c3ccc(N)cc3)nc2s1,28% (inactive),53
CSc1ccccc1NC(=O)c1noc2c1CCC2,56% (inactive),26
CCOC(=O)Cc1cc(-c2ccc(O)cc2)nc2ccc3ccccc3c12,37% (inactive),15
C1=C(N2CCOCC2)/C(=C/c2nc3ccccc3[nH]2)CC1,50% (inactive),41
O=C(COC(=O)c1cccc(S(=O)(=O)N2CCc3ccccc3C2)c1)NCc1ccco1,35% (inactive),7
Oc1c(C=Nc2cccc3cccnc23)sc2ccccc12,40% (inactive),21
CCCc1cc(-n2ccnc2)n2c(nc3ccccc32)c1C#N,14% (inactive),50
O=C(NCc1ccco1)c1cc2c(s1)CSC2,24% (inactive),25
Cc1nnc(NC(=O)Cc2cccs2)s1,44% (inactive),42
Cc1snc2sc(C(=O)c3ccc(Br)cc3)c(N)c12,48% (inactive),29
Oc1ccc(/C=C/c2nc(-c3ccccc3O)n(-c3ccccc3)n2)cc1,11% (inactive),58
Nc1ccc(N2CCN(C(=O)c3ccco3)CC2)cc1,28% (inactive),33
Nc1ccc(-c2nc3ccc([N+](=O)[O-])cc3[nH]2)cc1,36% (active),82
COc1cccc(-n2nnnc2SCC(=O)Nc2ccc(C(C)=O)cc2)c1,38% (inactive),45
CC(=O)c1sc2nc(SCC(=O)N3CCCCC3)[nH]c(=O)c2c1C,33% (inactive),30
O=C(Cc1cccs1)Nc1nncs1,33% (inactive),13
O=c1c(OC2OC(CO)C(O)C(O)C2O)c(-c2ccc(O)c(O)c2)oc2cc(O)cc(O)c12 (stereo not given),39% (inactive),33
CCOC(=O)c1ccc(NC(=O)CSc2nc(C)cc(=O)[nH]2)cc1,49% (inactive),21
O=C(CCCn1c(=S)[nH]c2ccccc2c1=O)N1CCN(c2cccc(Cl)c2)CC1,55% (inactive),15
O=S(=O)(NCc1csc(-c2cccnc2)n1)c1ccc(Cl)s1,45% (inactive),6

SMILES,inhibition of ligand binding (at 10 µM),"inhibition of ligand binding (binding inhibition, at 0.1 µM) [%]"
CN(C)c1ccc(N=Cc2ccco2)cc1,37% (inactive),23
COc1cccc2c1NC(C(=O)O)C1CC=CC21 (stereo not given),38% (inactive),9
CCc1ccc(Nc2cc(C(=O)NCCCN3CCOCC3)c3ccccc3n2)cc1,25% (inactive),32
COc1ccc(C2Nc3ccccc3C(=O)N2c2ccc(F)cc2)cc1CSc1ccccn1 (stereo not given),10% (inactive),28
CCOc1ccccc1-n1nnnc1SCC(=O)NC(=O)NCc1ccco1,5% (inactive),5
O=c1oc2ccccc2cc1-c1ccc(O)cc1,60% (inactive),24
COc1ccc(C2CC(c3cccs3)=NN2c2ccc(C=O)cc2)cc1 (stereo not given),58% (inactive),38
O=c1cc(-c2ccc(O)c(-c3c(O)cc(O)c4c(=O)cc(-c5ccc(O)cc5)oc34)c2)oc2cc(O)cc(O)c12,24% (inactive),9
NC(=O)c1oc2ccccc2c1NC(=O)c1nc2ccccc2s1,43% (inactive),4
CCN(c1ccccc1)S(=O)(=O)c1cc(C(=O)O)ccc1C,7% (inactive),20
O=C(Nc1ccc2oc(-c3ccc4ccccc4c3)nc2c1)c1cccs1,32% (inactive),51
CCC(=O)Nc1ccc(C(=O)Cn2nc(C(=O)O)c3ccccc3c2=O)cc1,50% (inactive),30
Cc1ccccc1OCC1Cc2c(nc(N)c(C#N)c2N)O1 (stereo not given),31% (inactive),13
CCOC(=O)c1cc2c(c(CSc3nc4ccccc4c(=O)n3Cc3ccco3)c1)OCOC2,46% (inactive),18
O=C(C1c2ccccc2C(=O)N2CCc3ccccc3C12)N1CCN(Cc2ccccc2)CC1 (stereo not given),41% (inactive),12
C/C(=N\Nc1ccc([N+](=O)[O-])cc1)c1cccc(N)c1,4% (inactive),35
Oc1ccc(-c2csc(-c3c[nH]c4ccccc34)n2)c(O)c1,57% (inactive),45
COc1ccc2nc3oc(C(=O)N4CCN(c5cccc(C(F)(F)F)c5)CC4)cc3cc2c1,45% (inactive),19
Cc1ccc(-c2csc(NC(=O)c3ccno3)n2)cc1,60% (inactive),29
CCOc1cc(C2CC(=O)c3c(ccc4ccccc34)N2)ccc1O (stereo not given),32% (inactive),23
CCCNCC1COc2ccccc2O1 (stereo not given),2% (inactive),21
O=C(Nc1ccc(-c2nc3ccc(NC(=O)c4cccs4)cc3[nH]2)cc1)c1cccs1,39% (inactive),20
Cc1ccccc1Nc1nnc(SCC(=O)NCc2ccco2)s1,40% (inactive),11

SMILES,inhibition of ligand binding (at 10 µM),"inhibition of ligand binding (binding inhibition, at 0.1 µM) [%]"
N#CC1=C(N)OC2=C(CCC/C2=C/c2ccoc2)C1c1ccoc1 (stereo not given),56% (inactive),40
O=C(Nc1nccs1)c1ccc2nccnc2c1,33% (inactive),24
COc1ccc(Cn2c(=O)[nH]c3cc(C(=O)NCc4ccc5c(c4)OCO5)ccc3c2=O)cc1,23% (inactive),53
O=C(Cc1cccs1)Nc1ccc(S(=O)(=O)N2CCCCC2)cc1,32% (inactive),22
Cc1ccccc1NC(=O)CSc1nnc(-c2ccco2)c(-c2ccco2)n1,47% (active),66
Cc1cc(=O)[nH]c(SCC(=O)NCc2ccco2)n1,19% (inactive),8
C[C@@H]1O[C@@H](Oc2c(-c3cc(O)c(O)c(O)c3)oc3cc(O)cc(O)c3c2=O)[C@H](O)[C@H](O)[C@H]1O,52% (inactive),26
Cc1ccc(/C=c2\sc3nc(-c4ccco4)nn3c2=O)o1,37% (inactive),26
CN1CCc2cccc3c2[C@@H]1Cc1ccc(O)c(O)c1-3,42% (inactive),6
Cc1oc2c(C)c(O)ccc2c(=O)c1N1C(=O)c2ccccc2C1=O,9% (inactive),52
Cc1ccc(S(=O)(=O)Cc2ccc(C(=O)N3CCN(Cc4ccccc4)CC3)o2)cc1,25% (inactive),9
Oc1ccc(-c2nnc(-c3ccccc3)c(-c3ccccc3)n2)cc1,47% (inactive),51
Nc1ccc(-c2nc3ccc(C(=O)O)cc3s2)cc1,0% (inactive),42
O=C1c2ccccc2NC(c2cccnc2)N1c1ccccc1F (stereo not given),14% (inactive),35
O=C1/C(=C\c2ccco2)SC(=S)N1c1ccc(O)cc1,61% (inactive),31
COC(=O)c1[nH]c2ccc(C)cc2c1NC(=O)CN1CCCc2ccccc21,49% (inactive),9
NNc1nc2sc3c(c2c(=O)[nH]1)CCc1ccccc1-3,55% (inactive),28
Oc1ccccc1N=Nc1nc(-c2ccccc2)c(-c2ccccc2)[nH]1,52% (inactive),27
O=C(CSc1ccc(Cl)cc1)c1ccco1,42% (inactive),65
Cc1ccnc(NS(=O)(=O)c2ccc(NC(=O)c3cc(-c4ccc(Br)cc4)nc4ccccc34)cc2)n1,49% (inactive),47
